The results in this text go back to ChEMBL document CHEMBL4513146, “CO-ADD screening of Karazin Kharkiv National University (Ukraine) compounds”.

Results with a measured potency or affinity are listed apart.

In one assay the test system is Klebsiella pneumoniae. The note with it: Concentration 32 ug.mL-1;; ASSAY_TEST Inhibition of Bacterial Growth; detection method Absorption (OD600); MEDIA CAMHB; plate type 384well; NBS; CORNING #3640; time 18 hr.
Another assay relates to Candida albicans. The note with it: Concentration 32 ug.mL-1; ASSAY_TEST Inhibition of Fungal Growth; detection method Absorption (OD530).
Another assay deals with Cryptococcus neoformans. The note with it: Concentration 32 ug.mL-1; ASSAY_TEST Inhibition of Fungal Growth; detection method Resazurin; Absorption (OD600-OD570); plate type 384well; NBS; CORNING #3640. Background: The colour change of resazurin is a common sign of viable cells or microbes.

For orientation: Inhibition means the relative decrease from the control value, in per cent.

Consider `CC(C)(C)Sc1ccc2nn(CC(=O)Nc3ccc(Cl)cc3)c(=O)n2n1`, for which the Inhibition is 16.93% in the assay on Klebsiella pneumoniae, 5.49% with Candida albicans and -24.82% with Cryptococcus neoformans.

With `COc1cccc(CN(c2ccc(C(C)C)cc2)S(=O)(=O)c2cccn3cnnc23)c1`, the Inhibition in the assay on Klebsiella pneumoniae was 13.52%; in the assay on Candida albicans, 10.84%; in the assay on Cryptococcus neoformans, -11.09%.

For `COc1cc(NC(=O)Cn2nc3ccc(SC(C)(C)C)nn3c2=O)cc(OC)c1OC`, the results for the Inhibition with Klebsiella pneumoniae, in the assay with Candida albicans and in the assay with Cryptococcus neoformans were 14.77%, 0.63% and -18.78%, respectively.

Take `O=c1c2nnc(SCc3ccccc3Cl)n2ccn1-c1ccc(F)cc1`: the Inhibition is 8% with Klebsiella pneumoniae, 2.71% in the assay with Candida albicans and -9% with Cryptococcus neoformans.

As to `COc1cccc(-n2ccn3c(SCC(=O)c4ccc(C)cc4C)nnc3c2=O)c1`, the Inhibition with Klebsiella pneumoniae is 16.45%; in the assay with Candida albicans, 4.51%; in the assay with Cryptococcus neoformans, -10.37%.

For the molecule `O=C(Cn1nc2c(Sc3ccccc3)nccn2c1=O)Nc1cccc(Cl)c1F`, the Inhibition is given as 13.46% in the assay on Klebsiella pneumoniae, 0.76% in the assay with Candida albicans and -9.38% with Cryptococcus neoformans.

Turning to `COc1ccc(-c2cc3c4nn(CC(=O)Nc5ccc(OC)cc5OC)c(=O)n4ccn3n2)cc1`, the Inhibition with Klebsiella pneumoniae is recorded as 12.55%; in the assay with Candida albicans it was 0.69%; with Cryptococcus neoformans it was -8.54%.

As for `COc1cccc(-n2ccn3c(SCc4c(F)cccc4Cl)nnc3c2=O)c1`, the Inhibition in the assay with Klebsiella pneumoniae is 6.32%; in the assay with Candida albicans, 2.64%; in the assay on Cryptococcus neoformans, -10.15%.

With `O=c1n(Cc2cccc(C(F)(F)F)c2)nc2ccc(S(=O)(=O)N3CCCCC3)cn12`, the Inhibition in the assay with Klebsiella pneumoniae is 10.15%; in the assay on Candida albicans it was 0.06%; in the assay on Cryptococcus neoformans it was -10.55%.

Regarding `Cc1ccc(NC(=O)Cn2nc3c(Oc4ccccc4)nccn3c2=O)c(Cl)c1`, the Inhibition with Klebsiella pneumoniae is -7.35%; in the assay with Candida albicans, -1.78%; in the assay on Cryptococcus neoformans, -4%.

For the molecule `O=C(Cn1nc2c(N3CCSCC3)nc3ccccc3n2c1=O)NCc1ccccc1`, the Inhibition in the assay with Klebsiella pneumoniae is given as 13.9%; with Candida albicans, 0.65%; in the assay on Cryptococcus neoformans, -23.77%.

Take `Cc1ccc(CN(c2ccc(C(C)C)cc2)S(=O)(=O)c2cccn3c(C)nnc23)cc1`: the Inhibition in the assay on Klebsiella pneumoniae was 0.92%; in the assay with Candida albicans it was 1.03%; in the assay with Cryptococcus neoformans, -9.63%.

Take `O=c1c2sccc2n2c(=O)n(Cc3ccccc3Cl)nc2n1CCc1ccccc1`: the Inhibition in the assay on Klebsiella pneumoniae is 12.78%; in the assay with Candida albicans it was 2.07%; in the assay on Cryptococcus neoformans, -28.45%.

As to `Cc1nnc2ccc(S(=O)(=O)N(Cc3ccccc3F)c3ccc(F)cc3)cn12`, the figures for the Inhibition in the assay with Klebsiella pneumoniae, in the assay on Candida albicans and in the assay on Cryptococcus neoformans were 5.62%, 1.21% and -9.05%, respectively.

In the case of `CCOc1ccc(-n2ccn3c(SCC(=O)c4cccc(OC)c4)nnc3c2=O)cc1`, the Inhibition in the assay on Klebsiella pneumoniae is on record as 9.6%; in the assay with Candida albicans, 2.55%; in the assay with Cryptococcus neoformans, -9.06%.

Take `CCCn1c(=O)c2sccc2n2c(CCC(=O)NCCC34CC5CC(CC(C5)C3)C4)nnc12`: the Inhibition is recorded as 9.89% in the assay with Klebsiella pneumoniae, 5.72% in the assay with Candida albicans and -25.69% in the assay on Cryptococcus neoformans.

For the molecule `CCOc1ccc(-n2ccn3c(SCC(=O)c4ccc(OC)cc4)nnc3c2=O)cc1`, the Inhibition was 12.65% in the assay with Klebsiella pneumoniae, 0.38% in the assay with Candida albicans and -12.6% with Cryptococcus neoformans.

Take `COc1ccc(NC(=O)Cn2nc3c(Sc4cccc(F)c4)nccn3c2=O)cc1Cl`: the Inhibition is reported as 3.02% in the assay with Klebsiella pneumoniae, 0.26% in the assay with Candida albicans and -9.78% in the assay on Cryptococcus neoformans.

As to `Cc1c(Cl)cccc1-n1ccn2c(=S)[nH]nc2c1=O`, the Inhibition in the assay on Klebsiella pneumoniae was 8.12%; with Candida albicans, 2.5%; in the assay on Cryptococcus neoformans, -13.36%.

Regarding `O=c1c2nnc(SCc3ccccc3)n2ccn1-c1ccc(Br)cc1`, the Inhibition was 7.85% with Klebsiella pneumoniae, 5.19% in the assay on Candida albicans and -7.93% in the assay with Cryptococcus neoformans.

With `CC(C)NC(=O)CSc1nnc2c(=O)n(-c3ccccc3)ccn12`, the Inhibition is given as 11.98% in the assay with Klebsiella pneumoniae, 2.07% in the assay on Candida albicans and -5.87% with Cryptococcus neoformans.

Take `CCOc1ccc(C(=O)CSc2nnc3c(=O)n(-c4ccc(F)cc4)ccn23)cc1`: the Inhibition with Klebsiella pneumoniae is given as 4.99%; in the assay with Candida albicans it was 1.29%; with Cryptococcus neoformans, -6.51%.

For `COc1ccc(CNC(=O)Cn2nc3c(N4CCN(c5ccccc5)CC4)nccn3c2=O)cc1`, the Inhibition in the assay on Klebsiella pneumoniae is reported as 14.33%; with Candida albicans, 4.36%; in the assay on Cryptococcus neoformans it was -9.25%.

Consider `Cc1cc(Br)ccc1NC(=O)Cn1nc2c(Sc3cccc(F)c3)nccn2c1=O`, for which the Inhibition in the assay with Klebsiella pneumoniae was 4.98%; in the assay on Candida albicans, 6.11%; with Cryptococcus neoformans, -9.53%.

As for `O=C(CSc1nnc2c3cc(-c4ccc(F)cc4)nn3ccn12)NCc1ccccc1`, the Inhibition with Klebsiella pneumoniae was 0.49%; in the assay with Candida albicans it was 0.97%; in the assay with Cryptococcus neoformans, -18.29%.

Regarding `O=C(Cn1nc2c3cc(-c4ccc(Cl)cc4)nn3ccn2c1=O)Nc1ccc2c(c1)OCO2`, the Inhibition in the assay on Klebsiella pneumoniae was 13.7%; in the assay with Candida albicans, -0.02%; in the assay on Cryptococcus neoformans, -18.97%.

Take `Cc1ccc(F)cc1NC(=O)CSc1nc2ccccc2n2c(C)nnc12`: the Inhibition in the assay with Klebsiella pneumoniae is reported as 10%; in the assay on Candida albicans, 1.14%; in the assay with Cryptococcus neoformans it was -19.09%.

On to `COc1ccc(CNC(=O)Cn2nc3c(Oc4ccccc4C)nccn3c2=O)cc1`, for which the Inhibition was 7.26% with Klebsiella pneumoniae, -2.47% in the assay on Candida albicans and -8.82% in the assay on Cryptococcus neoformans.
